# Test results published in ChEMBL document CHEMBL3988442, “University of Dundee, Small-Polar-MMV Screening Library” (2021).
# Among all 48,000 compounds or so, about 13,000 (27%) showed an effect of 50% or more. This is one part of the list.
# Tested on: Wolbachia pipientis
# Assay: Anti-Wolbachia Cell-Based Screen
# Assay type: functional
# Parameters: scale not given: in the data most compounds retested in dose-response had high values
# Conditions: 5 µM
row,Compound,Percent Effect
1,O=C(NCc1csc(Br)c1)c1cnccn1,122.2%
2,Cc1cc(C(=O)NCC(C)C)c2c(C3CCCN3)noc2n1 (stereo unspecified),114.1%
3,O=C(NC1CC(=O)N(Cc2cccc(F)c2)C1)c1ccncc1 (stereo unspecified),2.208%
4,Cc1cc(-c2nn(C)c(Cl)c2CN2CCOCC(O)C2)no1 (stereo unspecified),7.686%
5,CCCOCCN1CCC2(CC1)CC(c1ccccc1)C(=O)N2C (stereo unspecified),4.457%
6,Cc1nn(C)c(C)c1C1CCCN1Cc1cccc(C(N)=O)c1 (stereo unspecified),1.349%
7,COCCN(CCC#N)S(=O)(=O)c1ccc(F)cc1F,3.199%
8,COc1cccc(CC2CCCN2CCCC#N)c1 (stereo unspecified),4.783%
9,Cc1nc(NC(=O)C2CCCN(C(N)=O)C2)sc1-c1ccccc1 (stereo unspecified),3.163%
10,CS(=O)(=O)N1C[C@H]2CNC[C@@]2(C(=O)NCCCc2ccccc2)C1,15.21%
11,CCN(CC)CCn1ccnc1-c1cccc(O)c1,9.33%
12,O=C(NCc1nn(-c2ccccc2)c2c1CCC2)N1CCSCC1,9.143%
13,Cc1cnn(CC2CCCN2C(=O)c2cccnc2N(C)C)c1 (stereo unspecified),-3.738%
14,Cc1cccc(CNC(Cn2cncn2)c2ccccc2)c1C (stereo unspecified),-43.08%
15,COCCCN1C(=O)CC[C@H]2CN(Cc3ncc[nH]3)CC[C@H]21,-5.769%
16,CO[C@H]1CCN(c2nnc(C)s2)C[C@@H]1Cc1ccccc1.O=C(O)C(F)(F)F,94.02%
17,Cc1nc(CN2CCCn3nc(CNC(=O)C4CCC4)cc3C2)co1,-9.719%
18,COc1ccc(CN(Cc2c[nH]cn2)CC2CCCO2)c(OC)c1.O=C(O)CC(O)(CC(=O)O)C(=O)O (stereo unspecified),99.96%
19,N#Cc1cccc(CN2CCN(Cc3cscn3)CC2)c1,-8.185%
20,CCCNC(=O)CNC(=O)CCc1ccccc1Br,0.9662%
21,CCOCC(=O)NCC1CCN(Cc2ccsc2)CC1,164%
22,CCCOc1cccc(CNC(=O)CN2CCN(C)CC2C)c1 (stereo unspecified),-6.684%
23,CC(CCN1CCCn2nc(CNS(C)(=O)=O)cc2C1)c1ccccc1 (stereo unspecified),111.7%
24,CN(Cc1ccc([S+](C)[O-])cc1)c1ccc(C(F)(F)F)cn1 (stereo unspecified),-27.71%
25,CSC1(CNC(=O)NC(C)c2ccc(F)cc2)CCOCC1 (stereo unspecified),-5.884%
26,Cn1cc(C(=O)N2CCOc3cc(F)ccc32)ccc1=O,-3.875%

row,Compound,Percent Effect
1,CC(NS(C)(=O)=O)C(=O)N(C)Cc1csc(-c2cccs2)n1 (stereo unspecified),-6.188%
2,CSc1ccc(OCCN2CCNC(=O)C2C)cc1 (stereo unspecified),111.5%
3,CC(C)c1nnc(CN2CCCC2Cn2cncn2)o1 (stereo unspecified),2.76%
4,CC1CN(C(=O)C2(c3ccc(F)cc3F)CCOCC2)CCO1 (stereo unspecified),-18.6%
5,CC(NCc1ccc(C(N)=O)cc1)c1ccc(Cl)c(Cl)c1.Cl (stereo unspecified),-6.625%
6,CNC(=O)C1(C)CN(c2nnc(C)c3ccccc23)CCO1 (stereo unspecified),101.8%
7,CCN1CCO[C@@H]2CN(C(=O)COC3CCCC3)C[C@@H]2C1.O=C(O)C(F)(F)F,2.686%
8,O=C1NC[C@@]2(C(=O)O)CN(Cc3cccc(Oc4ccccc4)c3)C[C@@H]12,-29.67%
9,Cc1c[nH]c(CN2CCCCC2CCc2cccc(O)c2)c(C)c1=O (stereo unspecified),11.94%
10,COc1ccccc1CNC(=O)N1CCCC(NS(C)(=O)=O)C1 (stereo unspecified),10.46%
11,Cc1cc(C)n(CC2(CNC(=O)C(c3ccccc3C)N(C)C)CC2)n1 (stereo unspecified),-3.627%
12,COc1cc(F)ccc1-c1cc(CO)ccn1,-29.15%
13,CN(C)[C@@H]1CN(Cc2ccc(O)cc2)C[C@H]1c1cn(C)c2ccccc12.Cl,86.16%
14,CC(=O)Nc1cccc(CNC(=O)N(C)Cc2ccccc2)c1,-8.333%
15,CCCC1c2cccn2CCN1C(=O)Cn1cnc2sc(C)cc2c1=O (stereo unspecified),146.6%
16,Cn1ncc2c(NCC3CCS(=O)(=O)C3)nc(C3CCCC3)nc21 (stereo unspecified),-5.604%
17,O=C(Cc1cccs1)NCC1(O)CCSC1 (stereo unspecified),0.8903%
18,c1ccc(CN2CCN(c3ccc4nncn4n3)CC2)nc1,81.68%
19,CCN(CCCNC(=O)c1ccc(C)[nH]c1=O)S(C)(=O)=O,-16.03%
20,CN1CCCC1c1ccnc(-c2ccccc2)n1 (stereo unspecified),129.7%
21,CC1COC2(CCN(C(=O)Cc3ccncc3)CC2)C1.O=C(O)C(F)(F)F (stereo unspecified),99.32%
22,COCC(=O)Nc1ccc2c(c1)C1(CCOCC1)CN2CCF.O=C(O)C(F)(F)F,107%
23,CNC(=O)[C@@H](c1ccccc1OC)N1CCC[C@H]1C(=O)NC(C)(C)C.Cl,1.665%
24,CC(C)(C)n1ncc2c(=O)[nH]c(NC3CC=CC3)nc21,3.92%
25,COc1ccc(CN2CCc3ncnc(OC(C)C)c3CC2)cc1.O=C(O)C(F)(F)F,-22.8%
26,O=C(NCc1nn(-c2ccccc2)c2c1CCC2)NC1CC1,-2.781%

row,Compound,Percent Effect
1,COc1cccc2c1CCN(C(=O)NCCc1nccn1C)C2,2.215%
2,Cc1cc(NCC(C)C)ccc1C(=O)N(C)C,-5.944%
3,Cc1nnc([C@@]23CCO[C@@H]2CCN(S(=O)(=O)c2cccnc2)C3)o1,88.28%
4,O=C(NC1CC1)N1C[C@@H]2CCN(C(=O)c3cscn3)[C@@H]2C1,121.3%
5,Cc1ncc(C(=O)N2C[C@H]3CC[C@@H]2CN(S(=O)(=O)N(C)C)C3)c(C)n1,4.102%
6,COc1ccccc1N(C)S(=O)(=O)c1cc(C(=O)O)cs1,22.41%
7,COc1cc(-c2nc3c([nH]2)CCCNC3=O)ccc1OC(C)C,84.8%
8,CNC(=O)N1CCC(=Cc2ccccc2)CC1,-5.2%
9,COCCC1(C(=O)O)CCCN(CCOCc2ccccc2)C1 (stereo unspecified),2.553%
10,CN1CCOC(C(=O)Nc2nc(-c3ccc4c(c3)CCC4)n[nH]2)C1 (stereo unspecified),-12.56%
11,COc1ccc(CN2C[C@@H]3CN(S(=O)(=O)C4CC4)C[C@@H]3C2=O)cc1,-20.01%
12,CCOCC1CN(CCc2ccccc2)Cc2c1cnn2C (stereo unspecified),9.007%
13,COc1cccc(-c2noc(C3CCN(Cc4ccccc4F)C3)n2)c1.Cl (stereo unspecified),108.2%
14,Cc1cccc(N2N=C(C(=O)NC(C)Cc3ccco3)CCC2=O)c1 (stereo unspecified),19.33%
15,COc1ccc(CCn2ccnc2-c2cc3n(n2)CCCNC3)cc1,-17.25%
16,Cn1cc(CN2CCn3c(CNC(=O)c4cccn4C)cnc3C2)cn1.O=C(O)C(F)(F)F,-0.1323%
17,CN(C)c1nc(CNC(=O)NC2COc3ccccc32)cs1 (stereo unspecified),-3.429%
18,CN(C)C(=O)N1C[C@H]2CC[C@@H]1CN(C1Cc3ccccc3C1)C2,7.395%
19,Cn1ccc(CN2CCC(COC3CCCC3)CC2)cc1=O,0.749%
20,Cc1cc(C)cc(N(C)S(=O)(=O)c2cc(C(=O)O)cs2)c1,-4.793%
21,Cn1cc(NC(=O)Nc2ccccn2)cc(Cl)c1=O,10.33%
22,CCN(CC(=O)NC(C)C)S(=O)(=O)N1CCCCCC1,9.147%
23,CCn1ncc2c1C(COC)N(C(=O)c1cccs1)CC2.O=C(O)C(F)(F)F (stereo unspecified),114.8%
24,c1coc(-c2nnc(CN3CCOC(Cn4cccn4)C3)o2)c1 (stereo unspecified),-1.801%
25,O=C(c1ncncc1Cl)N1CCC2(CCCC2)CC1,-11.62%
26,CC1COCCN1C(=O)NCCCn1ccnc1 (stereo unspecified),-6.702%

row,Compound,Percent Effect
1,CC(Sc1nncn1C)C(=O)NCCCOc1ccc(F)cc1 (stereo unspecified),7.065%
2,O=C(CNc1cccc2c1CCCC2)Nc1ccccc1Br,7.656%
3,CN(C)C1CCN(C(=O)c2ccc(Cn3ccccc3=O)o2)CC1,-4.856%
4,O=C(O)C(F)(F)F.c1nc(COCC2CC2)c2n1CCCN(CC1CC1)C2,-4.563%
5,O=C(N1CCOCC1)[C@@]12CCO[C@@H]1CCN(Cc1cccc(F)c1)C2.O=C(O)C(F)(F)F,102.7%
6,COCCN(C)c1ccc(NCc2cccnc2)nc1,-2.901%
7,CCn1cnnc1CNC(=O)N1CCN(C(C)C)CC1,131.3%
8,CO[C@@H]1CC[C@@H](N(C)C(=O)c2cn3cc(C)ccc3n2)[C@H]1O,56.83%
9,OC(CNc1ncnc2c1CCNCC2)C(F)(F)F (stereo unspecified),-1.789%
10,CC[C@H]1CN(C(=O)C2CC2)CC[C@H]1CC(=O)NCCN1CCOCC1,0.8633%
11,Cc1noc(-c2cccnc2N2CCN(c3cnn(C)c3)CC2)n1,-14.91%
12,CCc1nnc(CN2CCC3(CCC(=O)N(C4CCCC4)C3)CC2)o1,8.44%
13,O=C(O)C(F)(F)F.O=C(c1cscn1)N1CC[C@@H]2[C@@H]1CCN2C1CCOCC1,97.96%
14,CCOc1ccccc1C(=O)NS(=O)(=O)c1ccc2c(c1)OCCCO2,-4.596%
15,Cc1ccc2c(c1)C(NCc1ccccn1)CC2 (stereo unspecified),6.59%
16,CCOc1ccccc1OCCN(C)Cc1nccn1C,8.395%
17,CC(=O)N(Cc1noc(C2CC2)n1)C1CCN(Cc2ccccn2)C1 (stereo unspecified),122.2%
18,COCCn1cnc(-c2cc(C(=O)NC(C)C)c3ccccn23)c1,-8.086%
19,Cc1cc(C)nc(Nc2nccnc2C2CCCN(C(C)C)C2)n1 (stereo unspecified),76.04%
20,Cc1cc(CN2CCN(c3ccc4nncn4n3)C(C)C2)no1 (stereo unspecified),0.8559%
21,Cc1nccn1-c1ccc(CNC(=O)c2ccc[nH]2)cn1,15.47%
22,CCCn1nnc(NCc2ccccc2OCc2ccc(Cl)cc2)n1,104.8%
23,CCn1ncc2c1CN(C(=O)c1cc(C)oc1C)CC2COC.O=C(O)C(F)(F)F (stereo unspecified),-2.484%
